aDG glyco up: alpha-DG glycosylation activation; Pro5-aDG cells, alpha-DG glycosylation AlphaScreen (IIH6); 0% Pro5, 100% B10-LARGE cell signal; activation, % at 10 µM; 360,000 tested, 0.22% active;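 active = activation of at least 8% versus controls, or a plate z-score of at least 8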;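 note: Pro5 are CHO cells carrying HIG-tagged alpha-DG that lacks glycosylation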
CRFR2-BP antag: antagonists of CRF-binding protein/CRF-R2 receptor complex | HEK293 CRF-R2/CRF-BP, CRF-induced calcium fluorescence | inhibition, % at 11.8 µM | 350,000 tested, 0.59% active;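 active = inhibition of the ligand-induced calcium signal above about 50% at the single tested concentration, limit read from the data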
H9c2 protect: modulators protecting cardiomyocytes from myocardial damage | H9c2 cardiomyocytes, H2O2 injury protection, ATPLite, 2 h | protection from H2O2 cell death, % at 20 µM | 360,000 tested, 0.63% active;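 active = compounds giving at least 50% protection of heart cells from peroxide-induced death in the single-dose screen, raw or plate-pattern-corrected value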;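 note: 0% = DMSO wells with peroxide and 100% = DMSO wells without peroxide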
CRFBP-R2 agonist: CRF-BP/CRF-R2 complex agonism; HEK293 CRF-R2/CRF-BP, calcium dye fluorescence (FLIPR); percent of saturating CRF peptide response; activation, % at 13.2 µM; 350,000 tested, 0.46% active; AID 588473;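 active = activation of at least 50%, plus an integration ratio under a set limit after plate pattern correction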;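 note: plate controls were neutral control wells without compound for no effect and CRF at EC100 for full effect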
FAS TE block: FAS thioesterase (human) inhibition; P49327; recombinant FAS-TE, OMFH fluorogenic substrate, fluorescence endpoint; 360,000 tested, 0.67% active; inhibition, % at 15 µM;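 active = compounds whose normalised, plate-corrected inhibition of enzyme fluorescence in the single-dose primary screen is 50% or more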;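 note: 0% = DMSO with enzyme and 100% = substrate without enzyme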
PfGluPho inh: PfG6PD (Plasmodium falciparum) enzyme inhibition | 350,000 tested, 0.78% active | inhibition, % at 20 µM | AID 504690 | PfGluPho enzyme, NADPH resazurin-diaphorase fluorescence;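 active = inhibition reaching at least a set limit at 20 µM in the primary screen, cut at about 59% in these data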;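 note: 0% = DMSO wells with substrate and 100% = DMSO wells lacking glucose-6-phosphate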
Numbers without * were called inactive; · = not tested or not shown. Only some compounds are listed: those with a hit (about 3.2% of all), similar ones and a draw of the others.

SMILES	aDG glyco up	CRFR2-BP antag	H9c2 protect	CRFBP-R2 agonist	FAS TE block	PfGluPho inh
COc1ccc(NC(=O)c2cc(-c3cc(OC)c(OC)c(OC)c3)nc3ccccc23)cc1OC	0	-5	63*	1	11	16
c1cnc2ncc3sccc3c2c1	0	15	3	0	-6	-1
CSCC[C@H](NC(=O)Nc1ccc(S(N)(=O)=O)cc1)C(=O)O	0	15	-2	0	-3	9
Cc1ccc(CNC(=O)c2cc3c(=O)n(C)c4ccccc4c3n2C)cc1	0	22	-34	2	-1	-5
Cc1ccc(NN2C(=O)C=C(c3ccc(Cl)cc3)C2=O)cc1	0	-68	-30	61*	-7	15
O=C(NC1CCCCC1)c1cccc2c1C(=O)c1ccc(N3CCCC3)cc1S2(=O)=O	0	-20	19	36	-62	-10
COc1ccc(OC)c(NC(=O)CCCCCn2nnc3ccccc3c2=O)c1	0	-5	-4	-3	-3	0
OCCC1CN(Cc2cccc3c2OCO3)CCN1C1CCCC1 (stereo unspecified)	0	10	3	-2	-8	3
O=S(=O)(/N=C(\c1ccc(F)cc1)N1CCOCC1)c1ccccc1	0	-21	1	50*	-5	-8
Cc1ccc(C)c(S(=O)(=O)Nc2ccc(O)c3ccccc23)c1	4.3*	12	-22	-3	4	35
Cc1nc2c(nc1C)C(=O)c1ccccc1C2=O	14*	12	-15	2	-3	-116
Oc1cc2c(cc1C(c1ccc(Cl)c(Cl)c1)N1CCCC1)OCO2 (stereo unspecified)	0	-38	-3	0	18	62*
Cc1ccc(OCn2c(=O)sc3ccccc32)cc1	0	55*	7	-2	22	-15
Cc1ccc(CNC(=O)N2CCN(S(=O)(=O)c3ccccc3)CC2)cc1	0	-14	8	0	-4	4
Nc1nnc(SCc2nc3scc(-c4ccccc4)c3c(=O)[nH]2)s1	0	-3	-11	1	-19	19
COc1ccc(/C=C2/C(=N)N3C(=NC2=O)Sc2cc(S(C)(=O)=O)ccc23)cc1OC	·	10	·	0	·	-11
CN(CC1CCOCC1)C(=O)CC1C(=O)NCCN1Cc1ccc(F)c(F)c1 (stereo unspecified)	0	6	-4	1	-2	-3
COc1ccc(NC(=O)c2cc(-c3ccccn3)nc3ccccc23)cc1S(=O)(=O)N(C)C	0	6	89*	2	6	7
CCc1nc(SCc2ccc(Cl)cc2)n[nH]1	0	9	1	0	-8	53
Cc1nc(N)sc1-c1csc(Nc2ccccc2)n1	1	79*	-4	-2	-12	15
O=[N+]([O-])c1cc(-c2ccccc2)cc([N+](=O)[O-])c1O	0	65*	-19	1	4	18
CC(=O)c1ccccc1OCC(O)CN1CCN(CCN2C(=O)c3cccc4cccc(c34)C2=O)CC1 (stereo unspecified)	0	-5	58*	1	-1	-19
CCc1cccc(C)c1NC(=S)N1CCCCC1c1cccnc1 (stereo unspecified)	0	17	-6	54*	-4	-16
CN(C(=O)c1cccc(NC(=O)Cc2ccc(NC(=O)C3CCN(C(=O)CCc4ccccc4)CC3)cc2)c1)C1CC1	0	-4	-22	3	-5	-2
CC[n+]1c(/C=C/C=C/N(C(C)=O)c2ccccc2)sc2cc(OC)ccc21	·	-127	·	146*	·	27
SMILES	aDG glyco up	CRFR2-BP antag	H9c2 protect	CRFBP-R2 agonist	FAS TE block	PfGluPho inh
Clc1ccc(N=c2ssnc2Cl)cc1	0	43	-28	67*	-4	-9
COc1ccccc1N(CC(=O)NCC1CCCO1)C(=O)CNS(=O)(=O)c1ccccc1 (stereo unspecified)	0	7	-4	1	-4	11
CN(C)C(=O)COC(=O)[C@H](Cc1ccccc1)NC(=O)c1ccco1	0	-42	2	107*	-4	-11
COc1ccc(CCC(=O)Nc2ccc(S(=O)(=O)Nc3nccc(C)n3)cc2)cc1	0	-8	2	2	-7	-2
CCCCC(=O)Nc1ccc(C(=O)Nc2ccc(OC)cc2[N+](=O)[O-])cc1	0	-165	-5	117*	-48	10
Cc1nnc(N/N=C/c2ccc(Br)cc2)n1N	0	9	-3	0	-4	57
CC(OC(=O)Cc1n[nH]c(=O)c2ccccc12)C(=O)Nc1cccc([N+](=O)[O-])c1 (stereo unspecified)	0	0	58*	-3	5	-4
O=C(COC(=O)CC1c2ccccc2CCN1S(=O)(=O)c1ccc(F)cc1)Nc1ccccc1 (stereo unspecified)	1	57*	3	7	27	3
CCN(CC)S(=O)(=O)c1ccc(Nc2nc3ccccc3n3nnnc23)cc1	0	-19	83*	3	13	-1
O=S(=O)(Cc1ccccc1)N1CCCC(c2nc(-c3ccc(F)cc3)no2)C1 (stereo unspecified)	0	-21	-6	14	26	6
O=C(Nc1cccc2ccccc12)c1ccc([N+](=O)[O-])o1	1	1	-19	-2	1	7
C[C@]12C(=O)N(c3cccc(F)c3)C(=O)N1[C@@H]1c3ccccc3OC[C@@H]1[C@H]2c1ccccc1	0	-10	-4	1	29	3
Cc1[nH]n(C(N)=S)c(=O)c1N=Nc1cccc(C(F)(F)F)c1	0	10	-7	2	-1	-19
COCCN1C[C@@H](CO)O[C@@H](n2cnc3c(NCCO)ncnc32)C1	0	·	4	·	-5	·
COc1ccc(-c2nc3c4ccccc4[nH]c(=O)n3n2)cc1	0	-21	29	0	-5	25
CN(C)S(=O)(=O)c1ccc(NC(=O)CCCNC(=O)c2ccc(Cl)cc2)cc1	0	-8	2	4	0	3
CN(CC(=O)Nc1cccc(F)c1)C(=O)c1ccc(S(=O)(=O)N2CCCC2)cc1	0	-5	-1	-2	0	-1
CC(=O)NC(CCc1ccc(Cl)c(Cl)c1)c1cccc(O)c(=O)c1 (stereo unspecified)	2	-20	61*	1	2	-6
CNC(=O)/C(C#N)=C/c1c(N(Cc2ccccc2)Cc2ccccc2)nc2ccccn2c1=O	0	-8	56*	1	22	1
CCN(CC)c1ccc(/C=N/NC(=O)CNC(=O)C2COc3ccccc3O2)c(O)c1 (stereo unspecified)	2	-10	66*	-5	3	-16

Screening data as filed in PubChem BioAssay.
